Assay results taken from the supplement of paper PMC11732987, “Enantioselective OTUD7B fragment discovery through chemoproteomics screening and high-throughput optimisation” (Communications Chemistry, 2025).

Columns and labels:
Experiment in all cases: log2 ratio of Biotin-Ahx-Ub-VS probe labelling (fragment/DMSO); higher = less target engagement (more negative = stronger competition), active = hit call of the paper (q ≤ 0.05, log2 ratio ≤ -1)
Conditions in all cases: compound concentration: 200 uM; treatment time: 3 h
[1] = biological target: USP34 (UniProt Q70CQ2)
Sequence of USP34 (Q70CQ2 whole entry, the tested form may be a part): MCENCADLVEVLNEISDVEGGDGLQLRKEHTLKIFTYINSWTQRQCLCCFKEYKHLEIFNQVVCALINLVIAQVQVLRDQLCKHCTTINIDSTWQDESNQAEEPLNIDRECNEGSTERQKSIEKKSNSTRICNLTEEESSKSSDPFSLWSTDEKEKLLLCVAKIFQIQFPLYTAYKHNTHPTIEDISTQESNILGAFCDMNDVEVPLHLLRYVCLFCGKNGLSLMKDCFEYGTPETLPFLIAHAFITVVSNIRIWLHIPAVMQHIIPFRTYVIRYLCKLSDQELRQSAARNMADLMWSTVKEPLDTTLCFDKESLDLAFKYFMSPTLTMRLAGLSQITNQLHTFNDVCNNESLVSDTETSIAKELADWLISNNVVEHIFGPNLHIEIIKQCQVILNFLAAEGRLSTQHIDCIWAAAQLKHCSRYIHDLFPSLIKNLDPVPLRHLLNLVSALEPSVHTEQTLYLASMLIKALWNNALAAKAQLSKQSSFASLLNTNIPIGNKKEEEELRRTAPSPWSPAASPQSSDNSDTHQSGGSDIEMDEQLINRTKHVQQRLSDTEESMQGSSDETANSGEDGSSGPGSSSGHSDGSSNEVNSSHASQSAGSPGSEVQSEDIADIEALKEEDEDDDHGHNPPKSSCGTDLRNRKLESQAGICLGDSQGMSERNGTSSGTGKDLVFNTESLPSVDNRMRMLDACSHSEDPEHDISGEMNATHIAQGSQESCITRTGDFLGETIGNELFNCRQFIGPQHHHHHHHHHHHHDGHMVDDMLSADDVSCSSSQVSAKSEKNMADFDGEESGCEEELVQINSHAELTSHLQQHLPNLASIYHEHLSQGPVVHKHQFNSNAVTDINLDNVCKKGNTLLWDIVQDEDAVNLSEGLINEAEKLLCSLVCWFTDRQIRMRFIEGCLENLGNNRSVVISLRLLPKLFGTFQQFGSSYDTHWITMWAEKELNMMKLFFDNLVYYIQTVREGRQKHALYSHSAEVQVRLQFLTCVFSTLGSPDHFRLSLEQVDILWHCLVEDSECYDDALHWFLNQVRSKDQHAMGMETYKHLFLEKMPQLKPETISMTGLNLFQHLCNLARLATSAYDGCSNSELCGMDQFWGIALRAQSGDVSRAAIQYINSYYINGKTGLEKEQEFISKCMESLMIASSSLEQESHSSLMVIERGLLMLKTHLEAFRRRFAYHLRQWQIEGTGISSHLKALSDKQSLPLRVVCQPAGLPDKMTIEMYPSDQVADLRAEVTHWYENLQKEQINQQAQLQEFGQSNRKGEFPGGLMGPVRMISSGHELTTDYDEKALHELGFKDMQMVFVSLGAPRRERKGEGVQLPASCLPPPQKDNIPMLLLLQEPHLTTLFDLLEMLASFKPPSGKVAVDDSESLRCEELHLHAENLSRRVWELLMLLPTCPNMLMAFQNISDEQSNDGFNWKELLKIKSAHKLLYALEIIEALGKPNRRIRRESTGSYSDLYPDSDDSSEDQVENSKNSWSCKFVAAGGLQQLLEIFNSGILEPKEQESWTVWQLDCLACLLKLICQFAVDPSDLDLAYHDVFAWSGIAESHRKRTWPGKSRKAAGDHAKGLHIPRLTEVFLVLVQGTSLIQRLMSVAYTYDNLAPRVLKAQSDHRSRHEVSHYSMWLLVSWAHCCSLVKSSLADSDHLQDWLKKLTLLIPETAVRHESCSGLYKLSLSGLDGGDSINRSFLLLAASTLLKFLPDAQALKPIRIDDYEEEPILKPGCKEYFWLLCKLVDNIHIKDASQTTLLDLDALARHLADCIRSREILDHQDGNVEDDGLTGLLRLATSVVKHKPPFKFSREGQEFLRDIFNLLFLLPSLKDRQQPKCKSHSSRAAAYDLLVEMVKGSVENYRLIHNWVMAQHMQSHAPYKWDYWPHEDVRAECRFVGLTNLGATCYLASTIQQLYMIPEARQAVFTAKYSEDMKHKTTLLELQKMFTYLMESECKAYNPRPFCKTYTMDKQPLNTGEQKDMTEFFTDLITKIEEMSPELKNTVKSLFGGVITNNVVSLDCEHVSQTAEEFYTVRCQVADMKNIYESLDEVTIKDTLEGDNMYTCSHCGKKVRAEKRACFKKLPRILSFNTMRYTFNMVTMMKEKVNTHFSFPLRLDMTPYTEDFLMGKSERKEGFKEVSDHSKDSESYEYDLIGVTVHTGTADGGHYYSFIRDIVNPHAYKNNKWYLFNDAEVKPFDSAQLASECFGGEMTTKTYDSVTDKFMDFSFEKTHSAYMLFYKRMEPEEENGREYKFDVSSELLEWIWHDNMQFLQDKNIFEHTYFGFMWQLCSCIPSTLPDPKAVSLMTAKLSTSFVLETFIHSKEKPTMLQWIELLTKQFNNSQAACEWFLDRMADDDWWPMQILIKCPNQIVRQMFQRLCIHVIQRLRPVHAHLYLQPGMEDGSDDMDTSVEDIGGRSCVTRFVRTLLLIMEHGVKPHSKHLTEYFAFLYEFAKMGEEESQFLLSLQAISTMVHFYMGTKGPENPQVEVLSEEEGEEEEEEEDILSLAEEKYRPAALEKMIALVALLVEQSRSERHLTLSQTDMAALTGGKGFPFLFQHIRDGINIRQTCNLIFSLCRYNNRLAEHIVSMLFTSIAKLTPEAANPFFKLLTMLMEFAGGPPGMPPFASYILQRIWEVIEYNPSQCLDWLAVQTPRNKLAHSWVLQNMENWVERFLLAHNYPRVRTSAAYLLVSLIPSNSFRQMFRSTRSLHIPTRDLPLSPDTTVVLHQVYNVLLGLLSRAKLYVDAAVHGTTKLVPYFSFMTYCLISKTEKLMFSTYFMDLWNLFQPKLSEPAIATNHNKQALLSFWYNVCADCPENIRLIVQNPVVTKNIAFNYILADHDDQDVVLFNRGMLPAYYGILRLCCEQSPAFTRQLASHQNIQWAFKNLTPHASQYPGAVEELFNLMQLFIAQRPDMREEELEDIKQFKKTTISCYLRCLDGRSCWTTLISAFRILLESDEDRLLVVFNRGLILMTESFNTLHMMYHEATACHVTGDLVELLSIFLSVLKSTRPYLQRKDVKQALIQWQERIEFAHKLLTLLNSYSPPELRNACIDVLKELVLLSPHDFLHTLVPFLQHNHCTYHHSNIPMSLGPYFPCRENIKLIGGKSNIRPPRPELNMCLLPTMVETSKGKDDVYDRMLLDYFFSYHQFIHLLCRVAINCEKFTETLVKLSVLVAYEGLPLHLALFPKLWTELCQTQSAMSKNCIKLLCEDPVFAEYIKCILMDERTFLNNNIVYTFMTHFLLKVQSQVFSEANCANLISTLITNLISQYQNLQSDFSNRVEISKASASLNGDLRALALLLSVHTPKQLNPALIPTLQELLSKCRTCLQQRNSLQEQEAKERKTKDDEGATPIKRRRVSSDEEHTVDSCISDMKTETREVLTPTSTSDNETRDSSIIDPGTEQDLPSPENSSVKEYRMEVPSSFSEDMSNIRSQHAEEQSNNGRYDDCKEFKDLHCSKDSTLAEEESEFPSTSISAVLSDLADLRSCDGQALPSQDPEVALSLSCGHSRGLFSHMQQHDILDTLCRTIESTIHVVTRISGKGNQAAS
How it was run: (§1)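 HEK293T lysate (495 µg per sample, in Tris/CHAPS/IGEPAL buffer with protease inhibitors) was treated in triplicate with fragment at 200 µM or with DMSO for 3 h. It was then treated with Biotin-Ahx-Ub-VS (0.5 µM final) for 1 h. Labelled DUBs were NeutrAvidin-enriched, digested with LysC and trypsin, and run by diaPASEF LC-MS/MS. Spectronaut label-free quantities were global-median-normalised. Values are average log2 ratios fragment/DMSO by unpaired t-test, using proteins with ≥2 unique peptides.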

[2] = biological target: T1, USP36 (UniProt Q9P275)
T1 sequence (whole entry): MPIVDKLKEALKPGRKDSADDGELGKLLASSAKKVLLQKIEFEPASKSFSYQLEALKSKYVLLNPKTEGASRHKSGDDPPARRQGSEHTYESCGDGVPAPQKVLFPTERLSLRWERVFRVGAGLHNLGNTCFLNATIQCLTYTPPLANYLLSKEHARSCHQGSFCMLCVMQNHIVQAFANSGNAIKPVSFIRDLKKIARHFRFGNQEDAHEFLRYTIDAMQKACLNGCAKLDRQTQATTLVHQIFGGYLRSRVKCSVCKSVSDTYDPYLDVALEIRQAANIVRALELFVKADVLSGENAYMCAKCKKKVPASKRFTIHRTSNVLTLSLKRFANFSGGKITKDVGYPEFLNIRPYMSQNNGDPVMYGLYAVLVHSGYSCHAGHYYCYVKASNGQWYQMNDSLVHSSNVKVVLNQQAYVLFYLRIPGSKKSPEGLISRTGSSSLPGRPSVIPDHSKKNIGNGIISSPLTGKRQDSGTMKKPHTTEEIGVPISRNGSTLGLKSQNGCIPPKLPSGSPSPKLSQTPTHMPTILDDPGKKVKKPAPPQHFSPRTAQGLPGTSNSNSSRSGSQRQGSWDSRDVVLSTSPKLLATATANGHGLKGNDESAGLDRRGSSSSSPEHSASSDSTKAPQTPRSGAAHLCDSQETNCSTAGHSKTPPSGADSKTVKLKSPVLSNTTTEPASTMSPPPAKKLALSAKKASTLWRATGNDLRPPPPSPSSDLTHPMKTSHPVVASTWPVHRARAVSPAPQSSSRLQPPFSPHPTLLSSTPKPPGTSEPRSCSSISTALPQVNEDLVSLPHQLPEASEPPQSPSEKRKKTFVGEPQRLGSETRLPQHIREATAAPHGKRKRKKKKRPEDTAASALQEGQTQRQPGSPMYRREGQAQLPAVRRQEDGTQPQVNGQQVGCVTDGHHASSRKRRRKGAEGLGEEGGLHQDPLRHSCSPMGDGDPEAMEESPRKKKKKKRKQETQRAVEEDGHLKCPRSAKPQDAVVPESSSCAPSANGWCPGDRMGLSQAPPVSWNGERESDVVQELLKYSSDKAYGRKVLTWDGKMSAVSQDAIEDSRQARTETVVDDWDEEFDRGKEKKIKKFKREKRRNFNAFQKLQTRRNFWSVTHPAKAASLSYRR
How it was run: as §1

[3] = biological target: T2, USP38 (UniProt Q8NB14)
T2 sequence (whole entry): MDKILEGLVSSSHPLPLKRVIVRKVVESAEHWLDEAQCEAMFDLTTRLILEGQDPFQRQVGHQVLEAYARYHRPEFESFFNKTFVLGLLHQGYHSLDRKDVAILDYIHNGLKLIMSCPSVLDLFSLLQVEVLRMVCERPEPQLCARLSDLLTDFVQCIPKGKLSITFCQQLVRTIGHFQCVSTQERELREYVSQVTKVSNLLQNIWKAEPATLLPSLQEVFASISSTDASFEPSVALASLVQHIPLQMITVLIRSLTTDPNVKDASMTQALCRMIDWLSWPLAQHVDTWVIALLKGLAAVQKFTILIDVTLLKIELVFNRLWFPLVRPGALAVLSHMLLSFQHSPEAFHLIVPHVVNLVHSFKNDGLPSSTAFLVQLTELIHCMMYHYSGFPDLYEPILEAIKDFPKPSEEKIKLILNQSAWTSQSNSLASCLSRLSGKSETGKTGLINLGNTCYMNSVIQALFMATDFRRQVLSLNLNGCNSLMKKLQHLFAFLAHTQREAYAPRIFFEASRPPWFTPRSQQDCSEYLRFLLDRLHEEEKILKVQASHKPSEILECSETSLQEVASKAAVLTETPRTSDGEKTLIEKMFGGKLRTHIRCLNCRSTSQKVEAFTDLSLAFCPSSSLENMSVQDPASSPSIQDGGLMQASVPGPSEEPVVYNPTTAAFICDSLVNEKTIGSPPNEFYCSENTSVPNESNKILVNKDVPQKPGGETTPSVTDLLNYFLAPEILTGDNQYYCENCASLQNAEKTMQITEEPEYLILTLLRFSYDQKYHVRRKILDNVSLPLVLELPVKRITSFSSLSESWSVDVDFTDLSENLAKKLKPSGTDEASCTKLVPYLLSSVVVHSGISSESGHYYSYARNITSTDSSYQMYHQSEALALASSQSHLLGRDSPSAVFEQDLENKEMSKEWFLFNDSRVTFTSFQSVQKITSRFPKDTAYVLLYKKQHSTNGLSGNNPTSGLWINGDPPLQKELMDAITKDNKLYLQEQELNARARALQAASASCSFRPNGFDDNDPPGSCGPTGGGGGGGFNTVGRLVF
How it was run: as §1

[4] = biological target: T3, USP39 (UniProt Q53GS9)
T3 sequence (whole entry): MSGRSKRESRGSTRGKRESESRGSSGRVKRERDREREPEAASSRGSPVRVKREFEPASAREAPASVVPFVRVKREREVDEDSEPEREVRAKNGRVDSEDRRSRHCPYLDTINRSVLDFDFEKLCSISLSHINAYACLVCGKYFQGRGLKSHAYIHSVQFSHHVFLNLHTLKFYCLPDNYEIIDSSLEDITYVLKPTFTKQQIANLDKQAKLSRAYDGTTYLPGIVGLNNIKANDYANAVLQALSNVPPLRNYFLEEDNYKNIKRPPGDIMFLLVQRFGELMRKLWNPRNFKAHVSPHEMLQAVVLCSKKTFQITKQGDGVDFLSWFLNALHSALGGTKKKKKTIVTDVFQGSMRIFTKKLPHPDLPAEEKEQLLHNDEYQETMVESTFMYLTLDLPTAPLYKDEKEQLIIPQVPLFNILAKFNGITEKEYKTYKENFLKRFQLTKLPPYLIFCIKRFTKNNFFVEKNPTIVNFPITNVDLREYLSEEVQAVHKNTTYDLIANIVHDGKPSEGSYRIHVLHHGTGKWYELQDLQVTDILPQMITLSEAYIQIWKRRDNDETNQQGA
How it was run: as §1

[5] = biological target: T4, USP4 (UniProt Q13107)
T4 sequence (whole entry): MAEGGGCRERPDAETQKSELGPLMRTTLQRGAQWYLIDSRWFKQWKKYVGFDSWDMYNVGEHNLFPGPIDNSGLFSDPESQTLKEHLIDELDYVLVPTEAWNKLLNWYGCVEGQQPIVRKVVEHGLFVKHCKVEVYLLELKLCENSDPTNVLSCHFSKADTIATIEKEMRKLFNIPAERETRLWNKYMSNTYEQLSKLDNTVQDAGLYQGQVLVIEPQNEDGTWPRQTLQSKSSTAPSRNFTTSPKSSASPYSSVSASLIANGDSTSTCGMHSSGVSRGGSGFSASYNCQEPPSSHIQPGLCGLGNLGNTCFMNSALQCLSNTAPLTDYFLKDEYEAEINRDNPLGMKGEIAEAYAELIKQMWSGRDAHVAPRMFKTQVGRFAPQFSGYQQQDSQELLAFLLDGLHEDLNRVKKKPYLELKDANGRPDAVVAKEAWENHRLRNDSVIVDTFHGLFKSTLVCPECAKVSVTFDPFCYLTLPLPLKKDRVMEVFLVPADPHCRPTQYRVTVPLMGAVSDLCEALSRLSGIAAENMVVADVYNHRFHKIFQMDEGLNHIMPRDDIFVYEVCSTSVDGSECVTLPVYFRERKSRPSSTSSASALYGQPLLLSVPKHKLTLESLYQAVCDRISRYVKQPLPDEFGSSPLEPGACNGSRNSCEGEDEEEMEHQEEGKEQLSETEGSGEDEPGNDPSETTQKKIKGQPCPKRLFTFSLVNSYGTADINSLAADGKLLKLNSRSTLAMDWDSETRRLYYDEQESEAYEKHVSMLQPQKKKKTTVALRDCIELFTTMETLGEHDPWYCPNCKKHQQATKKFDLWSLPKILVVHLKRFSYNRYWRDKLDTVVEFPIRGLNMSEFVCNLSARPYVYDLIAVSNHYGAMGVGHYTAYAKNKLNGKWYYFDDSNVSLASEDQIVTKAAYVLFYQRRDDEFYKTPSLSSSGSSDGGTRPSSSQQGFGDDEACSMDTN
How it was run: as §1

Measured: log2 ratio of Biotin-Ahx-Ub-VS probe labelling

O=C(CCl)Nc1cccc(C(=O)N2CCSCC2)c1
inactive: [1] -0.185 | [2] 0.0297 | [3] -0.0941 | [4] 0.29 | [5] -0.272
